Experiment [1] can be described thus: NCI Yeast Anticancer Drug Screen. Data for the rad50 strain (AID 155).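 Note: 0% = growth of vehicle-only cultures of the same strain.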 The following applies: S. cerevisiae rad50 strain growth inhibition, active compounds read high. The essentials:
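A DNA repair-deficient yeast mutant serves as the test organism; compound-induced growth inhibition is calculated against vehicle-treated cells.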

The nature of experiment [2]: NCI Yeast Anticancer Drug Screen. Data for the mec2-1 strain (AID 157). The following applies: S. cerevisiae mec2-1 strain, active compounds read high. An outline of the steps: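 Strain: mec2-1 (DNA repair/cell cycle alteration). Compound exposure, then growth measured; inhibition expressed relative to vehicle.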
The nature of experiment [3]: NCI Yeast Anticancer Drug Screen. Data for the sgs1 mgt1 strain (AID 161).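 Note: 0% = growth of cultures given vehicle only.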 The following applies: S. cerevisiae sgs1 mgt1 strain, active compounds read high. An outline of the steps:
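Mutant yeast exposed to compound; growth scored against vehicle-only wells.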

Experiment [4] is described as follows: NCI Yeast Anticancer Drug Screen. Data for the cln2 rad14 strain (AID 165).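 Note: 0% = growth equal to vehicle treated cultures.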 The following applies: S. cerevisiae cln2 rad14 strain, active compounds read high. An outline of the steps: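 Compounds are applied to the cln2 rad14 yeast strain, and growth is then compared with that of vehicle-treated cultures to give inhibition.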
The nature of experiment [5]: NCI Yeast Anticancer Drug Screen. Data for the bub3 strain (AID 167). The following applies: S. cerevisiae bub3 mutant strain, active compounds read high. An outline of the steps: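 Inhibition values come from growth of compound-treated mutant yeast normalised to vehicle-treated controls.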
Experiment [6] can be described thus: NCI Yeast Anticancer Drug Screen. Data for the mlh1 rad18 strain (AID 175). The following applies: S. cerevisiae mlh1 rad18 strain growth inhibition, active compounds read high. The essentials: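 Read-out is yeast growth inhibition, calculated against vehicle-only controls. The compound was applied to a strain engineered with DNA damage repair alterations.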
Where [7] appears, read: at 5.0 µM (retest, dose inferred, filed as 0.5).
Setting [8] is: at 50.0 µM (retest, dose inferred, filed as 5.0).

This is part of a sample that, as a whole, favours compounds with a hit. Of some 79,000 tested, about 15% had one in any assay. Values without a mark were called inactive. Calls of active or inactive are those of the source. Cut-off read from the data, not from the text of the source: active = growth inhibition above about 70%; inactive = the rest.

Consider 9 molecules from PubChem BioAssay (NCI).

For the molecule `O=C(N/N=C/c1cc(Cl)cc(Cl)c1[O-])c1ccccc1O.O=C(N/N=C/c1cc(Cl)cc(Cl)c1[O-])c1ccccc1O.[Mn+2]`, the growth inhibition was 57% in experiment [1] (setting [7]); 90% (active) in experiment [1] (setting [8]); 66.8% in experiment [1] (at 50.0 µM); 88% (active) in experiment [2] (setting [7]); 87% (active) in experiment [2] (setting [8]); 91.3% (active) in experiment [2] (at 50.0 µM). The growth inhibition in experiment [3] (setting [7]) was 68%; in experiment [3] (setting [8]), 88% (active); in experiment [3] (at 50.0 µM), 47.1%; in experiment [4] (setting [7]), 77% (active); in experiment [4] (setting [8]), 72% (active); in experiment [4] (at 50.0 µM), 85% (active). For the same molecule, the growth inhibition in experiment [5] (setting [7]) was 89% (active); in experiment [5] (setting [8]), 80% (active); in experiment [5] (at 50.0 µM), 90.8% (active); in experiment [6] (setting [7]) it was 56%; in experiment [6] (setting [8]), 87% (active); in experiment [6] (at 50.0 µM) it was 68.2%.

With `C[As](C)SCC1OC2OC(C)(C)OC2C2OC(C)(C)OC12` (configuration not stated), the growth inhibition in experiment [1] (setting [7]) is 28%; in experiment [1] (setting [8]), 97% (active); in experiment [1] (at 50.0 µM) it was 91.5% (active); in experiment [2] (setting [7]) it was 21%; in experiment [2] (setting [8]) it was 99% (active); in experiment [2] (at 50.0 µM), 92.2% (active). Besides, the growth inhibition is 45% in experiment [3] (setting [7]); 83% (active) in experiment [3] (setting [8]); 92.5% (active) in experiment [3] (at 50.0 µM); 48% in experiment [4] (setting [7]); 73% (active) in experiment [4] (setting [8]); 90.1% (active) in experiment [4] (at 50.0 µM). The growth inhibition in experiment [5] (setting [7]) is 44%; in experiment [5] (setting [8]), 99% (active); in experiment [5] (at 50.0 µM), 91.5% (active); in experiment [6] (setting [7]), 24%; in experiment [6] (setting [8]), 96% (active); in experiment [6] (at 50.0 µM), 90.2% (active).

On to `COc1c(NC(=O)CC(C)=O)[c]([Hg][O]C(C)=O)c(OC)c(Cl)[c]1[Hg][O]C(C)=O`, for which the growth inhibition in experiment [1] (setting [7]) is 29%; in experiment [1] (setting [8]), 95% (active); in experiment [1] (at 50.0 µM) it was 91.8% (active); in experiment [2] (setting [7]), 32%; in experiment [2] (setting [8]) it was 96% (active); in experiment [2] (at 50.0 µM) it was 93.8% (active). The growth inhibition was 81% (active) in experiment [3] (setting [7]); 97% (active) in experiment [3] (setting [8]); 93.5% (active) in experiment [3] (at 50.0 µM); 29% in experiment [4] (setting [7]); 96% (active) in experiment [4] (setting [8]); 88.8% (active) in experiment [4] (at 50.0 µM). Moreover, the growth inhibition in experiment [5] (setting [7]) was 62%; in experiment [5] (setting [8]) it was 97% (active); in experiment [5] (at 50.0 µM), 93.3% (active); in experiment [6] (setting [7]) it was 38%; in experiment [6] (setting [8]), 95% (active); in experiment [6] (at 50.0 µM), 87.8% (active).

As to `CCOC(=S)S`, the growth inhibition in experiment [1] (setting [7]) is 43%; in experiment [1] (setting [8]) it was 99% (active); in experiment [1] (at 50.0 µM), 98.9% (active); in experiment [2] (setting [7]) it was 17%; in experiment [2] (setting [8]) it was 100% (active); in experiment [2] (at 50.0 µM) it was 99.6% (active). The growth inhibition in experiment [3] (setting [7]) was 4%; in experiment [3] (setting [8]), 99% (active); in experiment [3] (at 50.0 µM), 99.5% (active); in experiment [4] (setting [7]), 12%; in experiment [4] (setting [8]) it was 66%; in experiment [4] (at 50.0 µM), 95.8% (active). Besides, the growth inhibition was 29% in experiment [5] (setting [7]); 99% (active) in experiment [5] (setting [8]); 99.2% (active) in experiment [5] (at 50.0 µM); 31% in experiment [6] (setting [7]); 99% (active) in experiment [6] (setting [8]); 99.2% (active) in experiment [6] (at 50.0 µM).

For `Cc1cc(NCc2ccccc2)c2ccccc2[n+]1CCCCCCCCCC[n+]1c(C)cc(NCc2ccccc2)c2ccccc21`, the growth inhibition is 99% (active) in experiment [1] (setting [7]); 99% (active) in experiment [1] (setting [8]); 90.8% (active) in experiment [1] (at 50.0 µM); 100% (active) in experiment [2] (setting [7]); 99% (active) in experiment [2] (setting [8]); 92.2% (active) in experiment [2] (at 50.0 µM). The growth inhibition in experiment [3] (setting [7]) was 99% (active); in experiment [3] (setting [8]), 99% (active); in experiment [3] (at 50.0 µM) it was 92% (active); in experiment [4] (setting [7]) it was 98% (active); in experiment [4] (setting [8]) it was 99% (active); in experiment [4] (at 50.0 µM), 91.1% (active). The growth inhibition in experiment [5] (setting [7]) is 99% (active); in experiment [5] (setting [8]), 99% (active); in experiment [5] (at 50.0 µM) it was 89.1% (active); in experiment [6] (setting [7]) it was 97% (active); in experiment [6] (setting [8]) it was 98% (active); in experiment [6] (at 50.0 µM) it was 86.2% (active).

On to `CC(C)(C)C(Br)C(=O)NC(N)=O` (configuration not stated), for which the growth inhibition in experiment [1] (setting [7]) was 1%; in experiment [1] (setting [8]), -6%; in experiment [1] (at 50.0 µM), -8%; in experiment [2] (setting [7]), -4%; in experiment [2] (setting [8]) it was 3%; in experiment [2] (at 50.0 µM), -0.45%. In addition, the growth inhibition was 12% in experiment [3] (setting [7]); -7% in experiment [3] (setting [8]); -19.4% in experiment [3] (at 50.0 µM); -6% in experiment [4] (setting [7]); 2% in experiment [4] (setting [8]); 82.2% (active) in experiment [4] (at 50.0 µM). The growth inhibition in experiment [5] (setting [7]) was -3%; in experiment [5] (setting [8]) it was -3%; in experiment [5] (at 50.0 µM) it was -12%; in experiment [6] (setting [7]), -2%; in experiment [6] (setting [8]), -8%; in experiment [6] (at 50.0 µM), 16.3%.

As to `CCOP(=O)(O)C(Nc1ccc(N=Nc2ccccc2)cc1)c1cccc(C(Nc2ccc(N=Nc3ccccc3)cc2)P(=O)(O)OCC)c1` (configuration not stated), the growth inhibition was 10% in experiment [1] (setting [7]); 29% in experiment [1] (setting [8]); 49.4% in experiment [1] (at 50.0 µM); 0% in experiment [2] (setting [7]); 46% in experiment [2] (setting [8]); 47.6% in experiment [2] (at 50.0 µM). For the same molecule, the growth inhibition was 5% in experiment [3] (setting [7]); 8% in experiment [3] (setting [8]); 46.3% in experiment [3] (at 50.0 µM); 6% in experiment [4] (setting [7]); 27% in experiment [4] (setting [8]); 44% in experiment [4] (at 50.0 µM). Besides, the growth inhibition in experiment [5] (setting [7]) is 4%; in experiment [5] (setting [8]), 35%; in experiment [5] (at 50.0 µM), 42.5%; in experiment [6] (setting [7]), 7%; in experiment [6] (setting [8]) it was 42%; in experiment [6] (at 50.0 µM), 47.9%.

Regarding `C[CH2][Sn]([Cl])([CH2]C)[O][Sn]([CH2]C)([CH2]C)[O][Sn]([Cl])([CH2]C)[CH2]C`, the growth inhibition in experiment [1] (setting [7]) is 16%; in experiment [1] (setting [8]), 79% (active); in experiment [1] (at 50.0 µM) it was 76% (active); in experiment [2] (setting [7]), 19%; in experiment [2] (setting [8]), 84% (active); in experiment [2] (at 50.0 µM), 81% (active). The growth inhibition in experiment [3] (setting [7]) was -17%; in experiment [3] (setting [8]), 89% (active); in experiment [3] (at 50.0 µM), 86.3% (active); in experiment [4] (setting [7]) it was 15%; in experiment [4] (setting [8]), 90% (active); in experiment [4] (at 50.0 µM), 82.2% (active). Also, the growth inhibition in experiment [5] (setting [7]) is 12%; in experiment [5] (setting [8]), 89% (active); in experiment [5] (at 50.0 µM), 83.2% (active); in experiment [6] (setting [7]), 11%; in experiment [6] (setting [8]), 77% (active); in experiment [6] (at 50.0 µM) it was 81.4% (active).

On to `c1cc2c(cc1NC1=NCCO1)CCCC2`, for which the growth inhibition in experiment [1] (setting [7]) was 14%; in experiment [1] (setting [8]), 8%; in experiment [1] (at 50.0 µM), -37%; in experiment [2] (setting [7]) it was 6%; in experiment [2] (setting [8]) it was 4%; in experiment [2] (at 50.0 µM), -30%. Further, the growth inhibition in experiment [3] (setting [7]) is -1%; in experiment [3] (setting [8]), 34%; in experiment [3] (at 50.0 µM), -6.4%; in experiment [4] (setting [7]), 28%; in experiment [4] (setting [8]) it was 21%; in experiment [4] (at 50.0 µM), 15.8%. Moreover, the growth inhibition in experiment [5] (setting [7]) was -33%; in experiment [5] (setting [8]) it was -8%; in experiment [5] (at 50.0 µM), -22.6%; in experiment [6] (setting [7]) it was 15%; in experiment [6] (setting [8]), 11%; in experiment [6] (at 50.0 µM), -41.1%.
